Measurements: PubChem BioAssay (Tox21)
Values without a mark were called inactive. Active and inactive are the calls of the source. Calls come from the whole dose curve; as a rule, active = well fitted curve in the direction sought with a large enough effect in the repeat runs; inconclusive = weak or mixed curves; inactive = flat fitted curve, though single readings scatter.

Assay: qHTS assay to test for compound auto fluorescence at 460 nm (blue) in HepG2 cell free culture (AID 720685)
Details: Cell-free culture medium, blue autofluorescence 405/460 nm; series mostly up to 91.3 µM; fluorescence, % of fluorescent control: at the top concentration
Excerpt: U.S. Tox21 Program National Center for Advancing Translational Sciences [NCATS] NIH Chemical Genomics Center [NCGC] U.S. Environmental Protection Agency [EPA] National Institutes of Environmental Health Sciences [NIEHS] National Toxicology Program [NTP] U.S. Food and Drug Administration [FDA] Tox21 Assay Overview: Compound auto fluorescence often interferes with screening of the compound library against various biological targets and signaling pathways. Some of these compounds may have fluorophoric properties. Such properties may interfere with the assay outputs resulting in false positives and/or negatives. To decrease such complications and ensure the compound activities are relevant in terms of biological response, the Tox21 10K compound library was screened for auto fluorescence. From the fluorophores used as reporter signals in our screening assays, the auto fluorescence equivalencies of compounds against three fluorophores have been evaluated: Triamterene, Fluorescein and Rose Bengal sodium for blue, green and red fluorescence, respectively. The fluorescence intensities were measured using Excitation/Emission wavelengths at 405/460nm, 485/535nm and 540/590nm for blue, green and red labels, respectively. This assay includes the blue fluorescence data.
Tox21 Assay Protocol Summary: 5 uL of culture medium (MEM containing 10% FBS) per well was dispensed into black wall/clear bottom 1536-well plates using a Multidrop Combi Dispenser (ThermoFisher Scientific, Waltham, MA). After 23 nL compound or DMSO vehicle was transferred into assay plate by a pintool work station (Kalypsys, San Diego, CA), fluorescence intensities in the assay plates were measured by an Envision (PerkinElmer, Shelton, CT) plate reader using three labels for measuring blue, green and red fluorescence at […] 460, 535 and 590nm respectively.
% is set by controls: 0 for no effect and ±100 for the full control effect.

Structure (SMILES) | fluorescence, % of fluorescent control | outcome
CC(N)C12CC3CC(CC(C3)C1)C2 (stereo not given) | -0.0359% [at 46 µM] | –
CCOC(=O)OC(C)OC1=C(C(=O)Nc2ccccn2)N(C)S(=O)(=O)c2ccccc21 (stereo not given) | 0.0139% [at 46 µM] | –
O=S(=O)(O)c1cccc(S(=O)(=O)O)c1 | -0.0151% | –
CC(C)C1CCC(O)CC1 (stereo not given) | -0.0221% | –
CC(C)C(=O)OC(=O)C(C)C | -0.0046% | –
NCCCC[C@H](N[C@@H](CCc1ccccc1)C(=O)O)C(=O)N1CCC[C@H]1C(=O)O | -0.005% [at 18.6 µM] | –
CCCc1ncc(C[n+]2ccccc2C)c(N)n1 | 0.0057% [at 18.6 µM] | –
[K+] | -0.0052% | –
Cc1c(N)c(=O)n(-c2ccccc2)n1C | -0.0617% [at 18.6 µM] | –
O=C(c1ccccc1O)c1ccccc1O | -0.0364% | –
Cc1ccc(C(=O)Nc2ccc(S(=O)(=O)O)c3cc(S(=O)(=O)O)cc(S(=O)(=O)O)c23)cc1NC(=O)c1cccc(NC(=O)Nc2cccc(C(=O)Nc3cc(C(=O)Nc4ccc(S(=O)(=O)O)c5cc(S(=O)(=O)O)cc(S(=O)(=O)O)c45)ccc3C)c2)c1 | 0.0618% [at 46 µM] | –
CC[N+](CC)(CC(=O)Nc1c(C)cccc1C)Cc1ccccc1 (tested in a mixture with another compound) | 0.0248% | –
COC(=O)C1=C(C)NC(C)=C(C(=O)OC(C)C)C1c1cccc2nonc12 (stereo not given) | -0.0347% [at 18.6 µM] | –
CCC(C(=O)NC(=O)NC(C)=O)c1ccccc1 (stereo not given) | 0.0429% [at 46 µM] | –
O=C1NC(=O)C2CC=CCC12 (stereo not given) | 0.0369% | –
CC(C)=CCC/C(C)=C/C#N | 0.172% [at 95.7 µM] | –
CN1CCC(=C2c3ccccc3CCc3cccnc32)CC1 | -0.0184% [at 46 µM] | –
[Ca+2] | -0.0099% | –
OCCCCCO | 0.0025% [at 95.7 µM] | –
CC(C)(C)C(=O)c1ccccc1 | -0.0832% | –

Structure (SMILES) | fluorescence, % of fluorescent control | outcome
CN(C)C(=O)Oc1ccc[n+](C)c1 | 0.0289% [at 46 µM] | –
Nc1c2c(nc3c1CCC3)CCCC2 | 6.3e-05% [at 46 µM] | –
NCCCC(N)(C(=O)O)C(F)F (stereo not given) | -0.0115% [at 46 µM] | –
CC(C)(C)OC(=O)c1cccc(N)c1 | -0.0222% [at 95.7 µM] | –
COc1cccc(OC)c1C(=O)N[C@@H]1C(=O)N2[C@@H]1SC(C)(C)[C@@H]2C(=O)O | -0.0249% [at 46 µM] | –
CN1CCN(c2cc3c(nn2)Oc2ccccc2N3C)CC1 | 0.953% [at 46 µM] | –
CCCCS(=O)(=O)N[C@@H](Cc1ccc(OCCCCC2CCNCC2)cc1)C(=O)O | 0.0053% [at 46 µM] | –
CC1=NN(c2cc(S(=O)(=O)O)ccc2Cl)C(=O)C1N=Nc1ccccc1 (stereo not given) | -0.812% | –
CC(C)CC(C)(N)C#N (stereo not given) | -0.0301% [at 95.7 µM] | –
Nc1ccccn1 | -0.0595% | –
N[C@@H](CCC(=O)O)C(=O)O | – | inactive
CC(=O)O[C@@]12CO[C@@H]1C[C@H](O)[C@@]1(C)C(=O)[C@H](O)C3=C(C)[C@@H](OC(=O)[C@H](O)[C@@H](NC(=O)OC(C)(C)C)c4ccccc4)C[C@@](O)([C@@H](OC(=O)c4ccccc4)[C@H]21)C3(C)C | – | inactive
OCCc1ccccn1 | -0.137% | –
CC(C)[C@H]1CC[C@@H](C)CC1=O | 0.0092% | –
O=C(O)c1cn(C2CC2)c2cc(N3CCNCC3)c(F)cc2c1=O | 0.0229% [at 18.6 µM] | –
C1CCC2(CCCCO2)OC1 | -0.0794% | –
Nc1ccn([C@@H]2O[C@H](CO)[C@@H](O)C2(F)F)c(=O)n1 | -0.0361% [at 46 µM] | –
C=COCC1CCC(COC=C)CC1 (stereo not given) | 0.0427% | –
CC(COc1ccccc1)NN (stereo not given) | 0.0015% [at 46 µM] | –
CCN(CC#N)c1cccc(C)c1 | -0.0319% | –
